Results filed as inconclusive are left out. Activity calls are given as the source filed them. How the source made its calls, unless noted: active means hit-call score of the fitted dose curve at least 0.9, where 1 is the maximum; inactive means score below 0.9.

Results on ten compounds are retold here after PubChem BioAssay (EPA / NIEHS).

The test system of assay [1] is DIO1 (gene 1733). Briefly: CCTE_GLTED_hDIO1: CCTE's human Deiodinase 1 (DIO1) Inhibition Assay, Great Lakes Toxicology and Ecology Division (GLTED) Lab (AID 2283987; active means hit-call score of the fitted dose curve at least 0.9, where 1 is the maximum;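 further: isolated human DIO1 enzyme in a cell-free setup rather than cells; enzyme activity read as free iodide liberated from substrate via Sandell-Kolthoff colorimetry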). The procedure, abridged: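 Steps: human DIO1 enzyme plus test chemical, 3 h incubation; free iodide then quantified in a second Sandell-Kolthoff step by absorbance. DMSO served as negative control and baseline.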

Assay [2] addresses Nucleoli Translocation, AR (gene 367) (UniProt P10275). Briefly: UPITT_HCI_U2OS_AR_TIF2_Nucleoli_Antagonist: University of Pittsburgh U2OS Androgen Receptor-Transcriptional Intermediary Factor 2 (AR-TIF2) Antagonism High Content Imaging Assay for Nucleoli Translocation (AID 2283997; active means hit-call score of the fitted dose curve at least 0.9, where 1 is the maximum). The procedure, abridged: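 U2OS cells co-expressing red-fluorescent-tagged human AR and green-fluorescent-tagged TIF2, imaged by high-content microscopy for nucleolar red fluorescence. Antagonist mode against DHT; primary screen at 20 uM final (0.2% DMSO).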

The target is the same in assay [3]. Briefly: UPITT_HCI_U2OS_AR_TIF2_Nucleoli_Agonist: University of Pittsburgh U2OS Androgen Receptor-Transcriptional Intermediary Factor 2 (AR-TIF2) Agonism High Content Imaging Assay for Nucleoli Translocation (AID 2283998; active means hit-call score of the fitted dose curve at least 0.9, where 1 is the maximum). The procedure, abridged: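 RFP-AR / GFP-TIF2 cells; cpds diluted in serum-free medium; single-point screen 20 uM final (0.2% DMSO), actives confirmed in triplicate; conc-response 0.195–50 uM final (0.5% DMSO). Readout: nucleolar red fluorescence, positive direction vs DMSO.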

The target of assay [4] is Ratio of Nucleoli Translocation and Cytoplasm, AR (gene 367) (UniProt P10275). In words: UPITT_HCI_U2OS_AR_TIF2_Nucleoli_Cytoplasm_Ratio_Antagonist: University of Pittsburgh U2OS Androgen Receptor-Transcriptional Intermediary Factor 2 (AR-TIF2) Antagonism High Content Imaging Assay for Ratio of Nucleoli Translocation and Cytoplasm (AID 2283999; active means hit-call score of the fitted dose curve at least 0.9, where 1 is the maximum;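 further: antagonists lower the DHT-driven ratio of nucleolar to cytoplasmic red signal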). The essentials: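 U2OS cells co-expressing RFP-tagged human AR and GFP-tagged TIF2, antagonist mode with DHT as baseline. Nucleolar-to-cytoplasmic red fluorescence ratio imaged by high-content microscopy; final compound 20 uM (0.2% DMSO) primary, 0.195–50 uM (0.5% DMSO) concentration-response.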

For assay [5] the target is unchanged. Briefly: UPITT_HCI_U2OS_AR_TIF2_Nucleoli_Cytoplasm_Ratio_Agonist: University of Pittsburgh U2OS Androgen Receptor-Transcriptional Intermediary Factor 2 (AR-TIF2) Agonism High Content Imaging Assay for Ratio of Nucleoli Translocation and Cytoplasm (AID 2284000; active means hit-call score of the fitted dose curve at least 0.9, where 1 is the maximum;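 further: hits raise the red nucleolar to cytoplasm ratio above vehicle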). The essentials:
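U2OS cells expressing RFP-tagged human AR and GFP-tagged TIF2; high-content imaging ratio of nucleolar to cytoplasmic red fluorescence, fitted as gain of signal vs DMSO. Single point at 20 uM final (0.2% DMSO); concentration-response 0.195-50 uM final (0.5% DMSO).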

A short description of assay [6]: CCTE_Harrill_HTTr_Viability_MCF7: CCTE's 6-hour Cell Viability Assessment for the High-Throughput Transcriptomics (HTTr) Platform, in MCF-7 cells cultured in DMEM + 10% fetal bovine serum, Harrill Lab (AID 2284010). The essentials: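 MCF-7 cells in DMEM + 10% FBS, 384-well, exposed 6 h to an eight-point dilution series. Membrane integrity scored by high-content imaging of propidium iodide exclusion; bidirectional fit versus DMSO.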

Assay [7] can be described thus: CCTE_Harrill_HTTr_Apoptosis_MCF7: CCTE's 6-hour Apoptosis Assessment for the High-Throughput Transcriptomics (HTTr) Platform, in MCF-7 cells cultured in DMEM + 10% fetal bovine serum, Harrill Lab (AID 2284011). The procedure, abridged:
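Read-out: CellEvent Caspase 3/7 Green signal by high content imaging, gain-of-signal indicating apoptosis. MCF-7 cells, DMEM + 10% FBS, eight-point dilution series, 6 h exposure. Curves fitted bidirectionally relative to DMSO negative control.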

Assay [8] can be described thus: CCTE_Harrill_HTTr_CellCount_MCF7: CCTE's Cell Proliferation Assessment for the High-Throughput Transcriptomics (HTTr) Platform, Harrill Lab (AID 2284012; active means hit-call score of the fitted dose curve at least 0.9, where 1 is the maximum;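 further: cells exposed to compound for six hours; intended direction is loss of nuclei count meaning fewer cells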). The essentials: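 MCF7 cells exposed 6 hours to an eight-point dilution series; Hoechst-stained nuclei counted by high-content imaging. Bidirectional curve fitting against DMSO baseline.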
Assay [9] in a line: CCTE_Shafer_MEA_acute_spike_number: CCTE's Neural Acute Assay for Total Number of Spikes, Shafer Lab (AID 2284008).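 On AC50: curve fitted for decrease in spike count so AC50 reflects inhibitors.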 The procedure, abridged: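 Rat cortical cultures, DIV 13/15, 37 C. 40 min baseline rec, cpd 0.03-40 uM, 40 min post-dose rec. Band-pass 300-5000 Hz, spike threshold 8x rms; % change in spike count per well, DMSO neg ctrl, loss-of-signal fit.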
Assay [10] in a line: CCTE_Shafer_MEA_acute_firing_rate_mean: CCTE's Neural Acute Assay for Mean Firing Rate, Shafer Lab (AID 2284009).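 Further: analyzed for loss of signal so actives lower firing rate relative to DMSO.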 The procedure, abridged: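 Rat primary cortical neurons on 48-well MEA plates, dosed at 0.03-40 uM on DIV 13 or 15; 40 min spontaneous activity recorded at 37 C before and after compound. Spike rate per electrode averaged per well, expressed as percent change from baseline.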

The nature of assay [11]: CCTE_Shafer_MEA_acute_burst_number: CCTE's Neural Acute Assay for Single-Electrode Bursts, Shafer Lab (AID 2284013). The procedure, abridged:
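Primary rat cortical neurons on 16-electrode MEA wells, treated on DIV 13 or 15 with compound at 0.03-40 uM. Single-electrode burst count from 40-min recordings at 37 C before and after exposure; percent change from baseline per well, DMSO negative control.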

Assay [12] is described as follows: CCTE_Shafer_MEA_acute_burst_duration_mean: CCTE's Neural Acute Assay for Mean Burst Duration, Shafer Lab (AID 2284014).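 Further: hits are decreases in mean burst duration relative to DMSO controls.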 The procedure, abridged: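 Rat primary cortical neurons on 48-well MEA, treated at DIV 13 or 15 with 0.03-40 uM in at least 3 wells. Value is percent change in mean burst duration, comparing 40 min recordings at 37 C before and during exposure.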

A short description of assay [13]: CCTE_Shafer_MEA_acute_per_burst_spike_number_mean: CCTE's Neural Acute Assay for Average Number of Spikes Per Burst, Shafer Lab (AID 2284015).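 Further: hits are decreases in mean spikes per burst versus baseline.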 The procedure, abridged:
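Primary rat cortical neurons on 48-well MEA plates, treated on DIV 13 or 15 at 0.03-40 uM. Spontaneous activity recorded 40 min before and 40 min after compound at 37 C; percent change in mean spikes per single-electrode burst per well, fitted in the loss direction versus DMSO.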

Assay [14] in a line: CCTE_Shafer_MEA_acute_interburst_interval_mean: CCTE's Neural Acute Assay for Mean Interburst Interval, Shafer Lab (AID 2284016).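 Further: percent change of mean interburst interval versus each well's own pre-dose baseline; curves fitted for decrease in interburst interval relative to DMSO.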 The procedure, abridged: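 Primary rat cortical neurons on 16-electrode MEA wells were recorded 40 min at baseline on DIV 13 or 15, then 40 min after compound (0.03-40 uM), at 37 C. Value is percent change in mean interburst interval per well, DMSO as negative control.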

Assay [15] in a line: CCTE_Harrill_HTTr_Viability_PRF_DMEM_24hr: (Pilot) CCTE's 24-hour Cell Viability Assessment for the High-Throughput Transcriptomics (HTTr) Platform, in MCF-7 cells cultured in phenol red-free DMEM + 10% charcoal-stripped fetal bovine serum, Harrill Lab (AID 2283980). The essentials:
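MCF-7 cells in phenol red-free DMEM with 10% charcoal-stripped FBS, eight-point dilution series, 24 h exposure. Membrane integrity by propidium iodide exclusion with high content imaging; bidirectional fit vs DMSO.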

A short description of assay [16]: CCTE_Harrill_HTTr_Apoptosis_DMEM_6hr: (Pilot) CCTE's 6-hour Apoptosis Assessment for the High-Throughput Transcriptomics (HTTr) Platform, in MCF-7 cells cultured in DMEM + 10% fetal bovine serum, Harrill Lab (AID 2283981). The essentials: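 Caspase-3/7 activation read by high content imaging with CellEvent Caspase 3/7 Green in MCF-7 cells (DMEM + 10% FBS), 6 h after dosing; eight-point dilution series. Bidirectional fitting relative to DMSO baseline.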

Assay [17] in a line: CCTE_Harrill_HTTr_Apoptosis_DMEM_12hr: (Pilot) CCTE's 12-hour Apoptosis Assessment for the High-Throughput Transcriptomics (HTTr) Platform, in MCF-7 cells cultured in DMEM + 10% fetal bovine serum, Harrill Lab (AID 2283982). The essentials:
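MCF-7 cells in DMEM + 10% FBS, exposed 12 h to an eight-point dilution series; caspase-3/7 activation imaged with CellEvent Green. Bidirectional fit versus DMSO.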

A short description of assay [18]: CCTE_Harrill_HTTr_Apoptosis_DMEM_24hr: (Pilot) CCTE's 24-hour Apoptosis Assessment for the High-Throughput Transcriptomics (HTTr) Platform, in MCF-7 cells cultured in DMEM + 10% fetal bovine serum, Harrill Lab (AID 2283983). The essentials:
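MCF-7 cells in DMEM + 10% FBS, eight-point dilution series, 24 h exposure. Caspase-3/7 activation imaged by high-content imaging with CellEvent Caspase 3/7 Green. Bidirectional curve fitting against DMSO baseline.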

Assay [19] can be described thus: CCTE_Harrill_HTTr_Apoptosis_PRF_DMEM_6hr: (Pilot) CCTE's 6-hour Apoptosis Assessment for the High-Throughput Transcriptomics (HTTr) Platform, in MCF-7 cells cultured phenol red-free DMEM + 10% charcoal-stripped fetal bovine serum, Harrill Lab (AID 2283984). The procedure, abridged: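 MCF-7 cells in phenol red-free DMEM + 10% charcoal-stripped FBS, eight-point dilution series, 6 h exposure. Caspase-3/7 activation imaged by high-content imaging with CellEvent Caspase 3/7 Green; bidirectional fit versus DMSO baseline.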

The nature of assay [20]: CCTE_Harrill_HTTr_Apoptosis_PRF_DMEM_24hr: (Pilot) CCTE's 24-hour Apoptosis Assessment for the High-Throughput Transcriptomics (HTTr) Platform, in MCF-7 cells cultured in phenol red-free DMEM + 10% charcoal-stripped fetal bovine serum, Harrill Lab (AID 2283986). The essentials:
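MCF-7 cells in phenol red-free DMEM with 10% charcoal-stripped FBS, exposed 24 h across an eight-point dilution series. Caspase-3/7 activation imaged with CellEvent Green by high content imaging; bidirectional fitting against DMSO.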

Chain of Nucleoli Translocation, AR (gene 367) (P10275 whole entry, looked up): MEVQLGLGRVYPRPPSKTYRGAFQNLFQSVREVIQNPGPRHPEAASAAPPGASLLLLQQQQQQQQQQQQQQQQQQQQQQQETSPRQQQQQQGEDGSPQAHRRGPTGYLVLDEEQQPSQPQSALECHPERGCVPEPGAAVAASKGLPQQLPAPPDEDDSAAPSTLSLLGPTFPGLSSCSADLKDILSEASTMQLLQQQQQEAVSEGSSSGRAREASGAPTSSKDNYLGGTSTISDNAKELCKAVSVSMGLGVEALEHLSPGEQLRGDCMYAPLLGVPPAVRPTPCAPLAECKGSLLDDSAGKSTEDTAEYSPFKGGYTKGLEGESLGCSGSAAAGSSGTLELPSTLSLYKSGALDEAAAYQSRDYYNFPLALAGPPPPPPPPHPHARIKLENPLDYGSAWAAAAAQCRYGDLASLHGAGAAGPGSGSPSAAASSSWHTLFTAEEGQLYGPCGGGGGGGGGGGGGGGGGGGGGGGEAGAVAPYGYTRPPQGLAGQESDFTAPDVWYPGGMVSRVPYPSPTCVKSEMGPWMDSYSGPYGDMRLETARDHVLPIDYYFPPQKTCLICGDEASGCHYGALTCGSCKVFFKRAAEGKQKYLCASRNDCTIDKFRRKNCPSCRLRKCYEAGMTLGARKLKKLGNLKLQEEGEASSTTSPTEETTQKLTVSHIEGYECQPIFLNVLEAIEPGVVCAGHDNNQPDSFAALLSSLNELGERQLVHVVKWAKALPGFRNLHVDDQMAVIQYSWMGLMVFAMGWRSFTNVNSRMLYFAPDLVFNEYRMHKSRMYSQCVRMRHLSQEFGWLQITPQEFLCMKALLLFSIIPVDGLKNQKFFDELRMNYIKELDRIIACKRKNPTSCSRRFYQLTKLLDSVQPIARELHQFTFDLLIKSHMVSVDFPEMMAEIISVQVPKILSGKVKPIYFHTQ
Chain of Ratio of Nucleoli Translocation and Cytoplasm, AR (gene 367) (P10275 whole entry, looked up): as above

As for `O=P(O)(O)CCC(F)(F)C(F)(F)C(F)(F)C(F)(F)C(F)(F)C(F)(F)C(F)(F)C(F)(F)F`, the AC50 in [1] is 182 µM (active).

For the compound `CCCCCCc1ccc(N)cc1`, the call in assay [2], in [3] and in assay [4] was inactive. Further, in [5], the half-maximal activity concentration (AC50) is 78.4 µM (active).

`CCCCCCCCCCCCOC(=O)c1cc(O)c(O)c(O)c1`: the AC50 in assay [1] is 53.4 µM (active). The outcome in [6], in [7] and in assay [8] was inactive.

Consider `OCC(CO)(CBr)CBr`, for which the result in assay [9], in [10], in assay [6], in assay [7], in assay [8] and in [11] was inactive. The compound was classed as inactive in assay [12], in assay [13] and in assay [14].

With `O=C(c1ccccc1)c1ccccc1`, the compound was called inactive in [2], in [3], in assay [4], in assay [5], in assay [6] and in assay [7]. Further, the call in assay [8] was inactive.

Turning to `CC1=NN(c2ccccc2)C(=O)C1`, the outcome in [6] and in assay [7] was inactive.

For `C=C(c1ccc(C(=O)O)cc1)c1cc2c(cc1C)C(C)(C)CCC2(C)C`, the outcome in assay [6] and in assay [7] was inactive.

`CN(C)CCOC(c1ccccc1)c1ccccc1`: the compound was called inactive in assay [2], in assay [3], in assay [5], in assay [6], in assay [7] and in [12]. In addition, the call in assay [13] was inactive. The AC50 in [9] was 4.98 µM (active); in assay [10], 4.98 µM (active); in assay [11], 3.11 µM (active); in assay [14], 7.21 µM (active).

Take `CCCCc1oc2ccccc2c1C(=O)c1cc(I)c(OCCN(CC)CC)c(I)c1`: the AC50 in [15] was 70.4 µM (active); in assay [18], 81.6 µM (active); in assay [20] it was 74.5 µM (active); in assay [9] it was 8.91 µM (active); in assay [10], 8.87 µM (active). Moreover, the outcome in assay [16], in assay [17], in assay [19], in assay [6], in assay [7] and in assay [8] was inactive. Besides, the compound was classed as inactive in assay [11], in assay [12], in assay [13] and in assay [14].

As to `CC(=O)Nc1ccc(O)cc1`, the compound was called inactive in [2], in assay [9], in assay [10], in [6], in assay [7] and in [8]. Moreover, the compound was classed as inactive in assay [11], in assay [12] and in assay [13].

For orientation: AC50 means the midpoint of the concentration-response curve, whichever way the signal moves.
